# Measurements as given in ChEMBL document CHEMBL4888484, “Replenishing the malaria drug discovery pipeline: Screening and hit evaluation of the MMV Hit Generation Library 1 (HGL1) against asexual blood stage Plasmodium falciparum ,using a nano luciferase reporter read-out” (2022).
# The whole screen tested about 150,000 compounds, of which about 540 (0.36%) showed an effect of 50% or more. The entries come from a sample that favours strong results as a whole.
# Tested on: Plasmodium falciparum
# Assay: Primary screen in NF54 nanoGlo assay, in single point, at 2uM, 72h; a lower Z score goes with more inhibition
# Type: functional, Erythrocyte
# Conditions: timepoint 72 hour
Structure (SMILES),% Inhibition,Z score
c1ccc(-c2nc(C[n+]3ccc4c(c3)CCCC4)cs2)cc1,63%,-6.15
Cc1c(C(c2c(C)n(C)n(-c3ccccc3)c2=O)c2c[nH]c3ccccc23)c(=O)n(-c2ccccc2)n1C,-6%,0.93
COC(=O)Nc1nc(-c2ccccc2)c(-c2nccc(OCC(F)(F)F)c2C)s1,30%,-3.82
CN(Cc1ccc2ccn(C)c2c1)C[C@H]1CCCCO1,-2%,0.4
CN1CCC(n2ncc3[nH]c(-c4ccc(C(F)(F)F)cc4)nc32)CC1,97%,-17.43
CCc1cccc(NC(=O)N2CCN(c3nccs3)CC2)c1,-2%,0.21
O=S(=O)(Nc1cccc2cccnc12)c1cccs1,55%,-5.93
C[N+]12CCCC[C@@H]1[C@H](COC(=O)c1ccccc1Cl)CCC2 (stereo partly drawn),7%,-0.65
Oc1cc(C(F)(F)F)c2cc3c(cc2n1)OCO3,30%,-3.35
CCc1cccc2c(C3=CCN(c4ccc5nnc(C(F)(F)F)n5n4)CC3)c[nH]c12,11%,-2.04
Cc1cccnc1CCNC(=O)N(C)[C@@H](C)c1ccncn1,-6%,1.12
C[C@H](Oc1ccccc1F)c1nnc2n1CCCC2,-9%,1.39
Cc1ccc(-n2ncc3c(N)c4c(nc32)CCCC4=O)cc1,12%,-2.26
Cc1ccc(Cl)cc1N1CCN(C(=O)N2CCC(C)CC2)CC1,0%,-0.01
CN(CC(=O)Nc1cccc(F)c1)C(=O)C[C@@H]1C=CCC1,12%,-1.67
Cc1ccc(CNC(=O)[C@]2(C)CCC(=O)N2CCCc2ccccc2)cc1,-16%,1.5
CC1=C(c2ccc(Cl)cc2)S(=O)(=O)N=C1N1CCC(C(=O)NCCN(C)C)CC1,-18%,1.96
c1ccc(-c2cn3c(n2)c(-c2ccc4ccccc4n2)cc2ccccc23)cc1,76%,-4.16
Cc1ccc(F)c(NS(=O)(=O)c2cc(-c3ccn[nH]3)oc2C)c1,2%,-0.25
COc1ccc(-c2nccn3cc(C(=O)N4CCCCCC4)nc23)cc1,51%,0.03

Structure (SMILES),% Inhibition,Z score
O=C(Cn1cc2c(n1)CCCCCC2)NCCc1ccc(Cl)cc1,6%,-0.96
COc1ccc(C(=O)NCCCc2nnc3ccccn23)o1,-9%,1.7
O=C(c1cc(-c2ccco2)n[nH]1)N1CCC(Oc2ccccn2)CC1,-4%,0.71
COc1ccc(CN(Cc2ccco2)C(=O)c2cccc(F)c2)cc1OS(=O)(=O)c1ccc(F)cc1,-33%,2.87
Cc1c(C)n(CC(O)CNC(C)c2ccccc2)c2c(Cl)cccc12 (stereo not drawn),59%,-7.71
CCn1ccc(CNCCNc2ccncc2C)n1,-3%,0.68
COCCN1CC[C@H](CN(C)c2ccncn2)C1,1%,-0.2
Cc1ccc(C(=O)Nc2cc(C(=O)N3CCCCC3C)cc(C(=O)N3CCCCC3C)c2)cc1 (stereo not drawn),6%,-0.87
COCCCNC(=O)c1ccc(CN2C(=O)CCn3nccc32)cc1,13%,-1.46
O=C(Cn1ccc([C@H]2CCCNC2)n1)NCc1c(F)cccc1Cl,0%,-0.03
C[C@@H](NCc1ccc2c(c1)COC(C)(C)O2)c1cccc(O)c1,-21%,2.42
CCC1([C@@](O)(C#CCN2CCCCCC2)c2ccccc2)CCCC1,-16%,1.41
COc1ccc(C(=O)c2cnc3cc(Cl)ccc3c2-c2ccccc2)cc1,-12%,1.39
C[C@@]1(C(=O)NCc2ccccc2)Cn2nc(-c3ccccc3)cc2C(=O)N1C1CC1,9%,-1.39
CC(C)(C)c1nc(CNc2ccc(S(=O)(=O)CCO)cc2)no1,52%,1.4
Fc1cccnc1N1CCOC2(CCC2)C1,-15%,1.72
O=C(Cc1ccc(N(Cc2cccc(F)c2)C(=O)c2cccc(F)c2)cc1)NCCN1CCCC1,3%,-0.41
Cc1c(C(=O)NC2CCN(c3ccc(=O)n(C)n3)CC2)cc(-c2ccc(F)cc2)n1C,-5%,0.6
CCc1ccc(NC(=O)c2sc3nc(C)c(C(=O)Nc4ccc(C)cc4C)c(-c4ccccc4Cl)c3c2N)cc1,40%,-2.96
CNC(=O)CCCC(=O)Nc1ccc(Br)cc1O,-9%,0.88

Structure (SMILES),% Inhibition,Z score
Cc1nc(-c2ccco2)ccc1C(=O)N[C@@H](C)c1nnnn1C,-12%,1.8
COc1ccc([C@H]2CC(=O)Nc3cccc4c3c2cn4Cc2ccccc2)cc1,-4%,0.51
CCOc1cc(CNc2cccc3ccccc23)cc(Br)c1OCC(=O)NC(C)(C)C,56%,-9.96
O=C(CCc1cn(-c2ccccc2)nc1-c1ccc2c(c1)OCO2)NC[C@H]1CCCO1,0%,0.04
NC1CCOC(C2CCCCN2S(=O)(=O)c2ccc(C(F)(F)F)s2)C1 (stereo not drawn),4%,-0.63
COc1cc(C(=O)Nc2ccc(Nc3ccc(C)nn3)cc2)cc(OC)c1OC,13%,-2.29
CC(C)CC(=O)N(Cc1nccn1Cc1ccc(Cl)cc1Cl)CC1CC1,-8%,0.76
Cc1ccc(-n2cc(NC(=O)c3cc(C)no3)cn2)c(C)c1,-5%,0.56
Clc1ccc(COc2ccc(Cl)cc2CNCCCn2ccnc2)c(Cl)c1,94%,-11.1
Cc1cc(C)n2c(C(=O)NCCNS(=O)(=O)c3ccc(Cl)cc3)nnc2n1,-9%,1.16
COc1ccc(C(=O)N(C(=O)c2ccc(OC)cc2)c2c3c(nc4ccccc24)CCCC3)cc1,69%,-5.66
COc1ccc(Oc2cn[nH]c2-c2ccc(OCc3ccc(F)cc3)cc2O)cc1,4%,-0.82
CC[C@@H](C(=O)Nc1cc(C)nn1-c1nc2c(c(=O)[nH]1)CCC2)c1ccccc1,17%,-3.37
O=C(CCOc1ccc(F)c(Cl)c1)NCc1cccnc1,15%,-2.11
Clc1ccc(C[n+]2ccc(-c3nc4ccccc4o3)cc2)c(Cl)c1,79%,-11.4
COc1ccc(S(=O)(=O)N2CCC(c3cc(N)on3)CC2)cc1Cl,57%,-3.68
O=C(Nc1cccc(C(F)(F)F)c1)C1(F)C(F)(F)C(F)(F)C(F)(F)C(F)(F)C1(F)F,2%,-0.22
CN(C)c1ccc(NC(=O)Cc2cnn(-c3ccccc3)c2)cn1,-12%,1.6
O=S(=O)(c1ccc2c(c1)OCCO2)N1CC[C@H](Oc2ccncc2Cl)C1,-7%,1.4
